From PubChem BioAssay AID485284 (NMMLSC, 2010)
Results with a measured potency or affinity are listed apart.

Assay: inhibitors of CD8+ T cell–vesicle binding, dose response, mouse 2C CD8+ T cells, flow cytometry (AID 485284);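 further: drosophila derived vesicles carrying Ld MHC with QL9 peptide plus B7-1 and ICAM-1; vesicle binding seen as anti-B7-1 PE fluorescence on CD8 gated cells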
Settings: 2C mouse CD8+ T cell-exosome binding; at 45 µM (top of the series)

**Q.** Which binding remaining, % of control does the source give for CCCNC(=O)NC(=O)CN1C(=O)NC(C)(c2ccc(C)cc2)C1=O (stereo not drawn) here?
**A.** 160%

**Q.** For O=C(Cc1ccc(S(=O)(=O)N2CCOCC2)s1)Nc1ccc(S(=O)(=O)N2CCCCC2)cc1, which binding remaining, % of control is on record?
**A.** 72.7%

**Q.** For N#Cc1cccc(NC(=O)CN2C(=O)NC3(CCCCCC3)C2=O)c1, which binding remaining, % of control is on record?
**A.** 176%

**Q.** For CN1CCN(C(=O)c2cc3ccccc3cc2O)CC1, which binding remaining, % of control is on record?
**A.** 178%

**Q.** Which binding remaining, % of control does the source give for CC1CCN(S(=O)(=O)Cc2ccccc2Cl)CC1 here?
**A.** 118%

**Q.** For CCCCN1C(=O)NC(NC(=O)C2CC2)(C(F)(F)F)C1=O (stereo not drawn), which binding remaining, % of control is on record?
**A.** 136%

**Q.** Which binding remaining, % of control does the source give for CCOC(=O)c1sc(NC(=O)C2CC(=O)N(c3ccccc3OC)C2)nc1C (stereo not drawn) here?
**A.** 141%

**Q.** With CCOc1ccc(CCNC(=O)CCS(=O)(=O)c2ccc(C)cc2)cc1OCC as the molecule, how does the binding remaining, % of control read?
**A.** 94%

**Q.** Which binding remaining, % of control does the source give for CSCCC(NC(=O)c1ccc(=O)n(C)n1)c1nc2ccccc2[nH]1 (stereo not drawn) here?
**A.** 149%

**Q.** For O=C(N/N=C/c1cccc(OCc2ccccc2)c1)c1ccc(Br)cc1, which binding remaining, % of control is on record?
**A.** 63.5%

**Q.** For COc1ccc(Nc2ccccc2N)cc1, which binding remaining, % of control is on record?
**A.** 182%

**Q.** For Cc1ccc(Cn2c([N+](=O)[O-])cnc2C)cc1, which binding remaining, % of control is on record?
**A.** 35%

**Q.** Which binding remaining, % of control does the source give for CCCc1cc(=O)[nH]c(SCC(=O)N2c3ccccc3CC2C)n1 (stereo not drawn) here?
**A.** 126%

**Q.** Which binding remaining, % of control does the source give for COc1ccc([N+](=O)[O-])cc1NC(=O)c1ccc(N(Cc2ccccc2C)S(C)(=O)=O)cc1 here?
**A.** 99.1%

**Q.** For CS(=O)(=O)c1cccc(-c2csc(N3CCC(C(N)=O)CC3)n2)c1, which binding remaining, % of control is on record?
**A.** 150%

**Q.** With CN(CC(=O)Nc1cc(S(=O)(=O)N2CCCC2)ccc1Cl)Cc1ccc2c(c1)OCO2 as the molecule, how does the binding remaining, % of control read?
**A.** 63%

**Q.** For O=C(Cc1cccc(NC(=O)C2CCCN(C(=O)C3CC3)C2)c1)Nc1cccc(C(=O)N2CCCC2)c1 (stereo not drawn), which binding remaining, % of control is on record?
**A.** 47.2%

**Q.** Which binding remaining, % of control does the source give for CCSc1nnc(NC(=O)c2ccc(F)c(S(=O)(=O)N3CCOCC3)c2)s1 here?
**A.** 127%
